From PubChem BioAssay (NCATS)
Inconclusive results are not listed. Activity calls are given as the source filed them. Calls follow the shape of the dose curve; as a rule, active = well fitted curve in the direction sought with a large enough effect; inconclusive = small, poorly fitted or top-dose-only effect, or another doubt; inactive = no such curve, though single readings can be large; an effect the other way counts as inactive or inconclusive.

Legend:
[1] = qHTS of pediatric cancer cell lines to identify multiple opportunities for drug repurposing: Primary screen for LAN-5 cells (AID 1347100); also: potency is read from the fitted curve at half-maximal effect;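 as to activity change, negative = cytotoxic: plate controls were DMSO neutral control for no effect and bortezomib positive control for full effect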
Outline: (§1)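 Cells (500-1,000/well) rested 5 h, then received compounds for 48 h; metabolically active cells were measured by CellTiter-Glo luminescence. Final concentrations spanned up to 46 µM (MIPE, 11-point) or 0.59 nM-46 µM (NPC, 8-point) in primary screens, 11-point in follow-ups.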

[2] = qHTS of pediatric cancer cell lines to identify multiple opportunities for drug repurposing: Primary screen for BT-12 cells (AID 1347101); also: nearly all actives have a fitted effect of over 25% in size; also: potency is read from the fitted curve at half-maximal effect;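 as to activity change, negative = cytotoxic: plate controls were DMSO for no effect and bortezomib positive control for full effect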
Outline: as §1

[3] = qHTS of pediatric cancer cell lines to identify multiple opportunities for drug repurposing: Primary screen for OHS-50 cells (AID 1347103); also: nearly all actives have a fitted effect of over 40% in size; also: potency is read from the fitted curve at half-maximal effect;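 as to activity change, negative = cytotoxic: plate controls were DMSO neutral control for no effect and bortezomib positive control for full effect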
Outline: as §1

[4] = qHTS of pediatric cancer cell lines to identify multiple opportunities for drug repurposing: Primary screen for RD cells (AID 1347104); also: nearly all actives have a fitted effect of over 55% in size; also: potency is read from the fitted curve at half-maximal effect;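 as to activity change, negative = cytotoxic: plate controls were DMSO for no effect and bortezomib for full effect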
Outline: (§2)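 Viability was measured as metabolically active cells after 48 hours of treatment, read by CellTiter-Glo luminescence. Compounds were tested at multiple final concentrations, giving concentration-response curves.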

[5] = qHTS of pediatric cancer cell lines to identify multiple opportunities for drug repurposing: Primary screen for MG 63 (6-TG R) cells (AID 1347105); also: nearly all actives have a fitted effect of over 50% in size; also: potency is read from the fitted curve at half-maximal effect; as to activity change, negative = cytotoxic: % is scaled to controls: 0 for no effect and ±100 for the full control effect
Outline: as §2

[6] = qHTS of pediatric cancer cell lines to identify multiple opportunities for drug repurposing: Primary screen for Rh41 cells (AID 1347108); also: nearly all actives have a fitted effect of over 70% in size; also: potency is read from the fitted curve at half-maximal effect;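 as to activity change, negative = cytotoxic: series mostly up to about 46 µM; luminescence drop marks cytotoxic hits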
Outline: as §2

[7] = qHTS of pediatric cancer cell lines to identify multiple opportunities for drug repurposing: Confirmatory screen for NB1643 cells (AID 1347109); also: potency is read from the fitted curve at half-maximal effect; nearly all actives have a fitted effect of over 45% in size
Outline: as §1

[8] = qHTS of pediatric cancer cell lines to identify multiple opportunities for drug repurposing: Confirmatory screen for A673 cells (AID 1347110);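 also: potency is read from the fitted curve at half-maximal effect; cells exposed to compound for 48 h before the viability read; nearly all actives have a fitted effect of over 65% in size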
Outline: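 A673 cells at 500-1,000 cells/well were dosed 5 h after plating, in dilution series up to 46 uM final; primary runs used 8 or 11 points and confirmatory runs used 11 points. Viability was read by CellTiter-Glo luminescence after 48 h, against DMSO and 2.3 uM bortezomib controls.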

[9] = qHTS of pediatric cancer cell lines to identify multiple opportunities for drug repurposing: Confirmatory screen for SK-N-MC cells (AID 1347111);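 also: cells exposed to compound for 48 h before the readout; nearly all actives have a fitted effect of over 70% in size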; also: potency is read from the fitted curve at half-maximal effect;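 as to activity change, negative = cytotoxic: plate controls were DMSO for no effect and bortezomib for full effect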
Outline: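 Seed 500-1,000 cells/well; rest 5 h at 37 degrees C. Pin-transfer compounds, 11-point titration. Incubate 48 h. Add CellTiter-Glo, 15 min RT, read luminescence.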

[10] = qHTS of pediatric cancer cell lines to identify multiple opportunities for drug repurposing: Confirmatory screen for LAN-5 cells (AID 1347113); also: potency is read from the fitted curve at half-maximal effect; nearly all actives have a fitted effect of over 65% in size
Outline: as §1

[11] = qHTS of pediatric cancer cell lines to identify multiple opportunities for drug repurposing: Confirmatory screen for BT-37 cells (AID 1347117); also: nearly all actives have a fitted effect of over 55% in size; also: potency is read from the fitted curve at half-maximal effect;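 as to activity change, negative = cytotoxic: plate controls were DMSO for no effect and bortezomib for full effect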
Outline: as §1

[12] = qHTS of pediatric cancer cell lines to identify multiple opportunities for drug repurposing: Confirmatory screen for TC32 cells (AID 1347118);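 also: potency is read from the fitted curve at half-maximal effect; cells exposed to compound for 48 h before the read; nearly all actives have a fitted effect of over 65% in size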
Outline: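 Luminescent ATP read-out (CellTiter-Glo) of metabolically active TC32 cells after 48 h exposure. Concentration-response curves came from 11-point (MIPE, 0.78 nM–46 µM) or 8-point (NPC, 0.59 nM–46 µM) primary titrations; follow-up used 11 points.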

[13] = qHTS of pediatric cancer cell lines to identify multiple opportunities for drug repurposing: Confirmatory screen for MG 63 (6-TG R) cells (AID 1347119); also: nearly all actives have a fitted effect of over 55% in size; also: potency is read from the fitted curve at half-maximal effect
Outline: as §1

[14] = qHTS of pediatric cancer cell lines to identify multiple opportunities for drug repurposing: Primary screen for control Hh wild type fibroblast cells (AID 1347106);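 also: series mostly up to about 46 µM; % is scaled to controls: 0 for no effect and ±100 for the full control effect; a drop in luminescence marks cytotoxicity and a rise apparent proliferation; nearly all actives have a fitted effect of over 55% in size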
Outline: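 Viability after 48 h compound treatment at 37C, 500-1,000 cells/well, read as ATP luminescence with CellTiter-Glo. Primary screens used 11-point (MIPE, 0.78 nM-46 µM) or 8-point (NPC, 0.59 nM-46 µM) final concentrations; follow-up screens used 11-point dilutions.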

[15] = qHTS of pediatric cancer cell lines to identify multiple opportunities for drug repurposing: Primary screen for Rh18 cells (AID 1347102); also: nearly all actives have a fitted effect of over 65% in size; also: potency is read from the fitted curve at half-maximal effect; as to activity change, negative = cytotoxic: % is scaled to controls: 0 for no effect and ±100 for the full control effect
Outline: as §1

[16] = qHTS of pediatric cancer cell lines to identify multiple opportunities for drug repurposing: Primary screen for Rh30 cells (AID 1347107); also: nearly all actives have a fitted effect of over 75% in size; also: potency is read from the fitted curve at half-maximal effect; as to activity change, negative = cytotoxic: series mostly up to about 46 µM; % is scaled to controls: 0 for no effect and ±100 for the full control effect
Outline: as §1

[17] = qHTS of pediatric cancer cell lines to identify multiple opportunities for drug repurposing: Confirmatory screen for DAOY cells (AID 1347114); also: nearly all actives have a fitted effect of over 65% in size; as to activity change, negative = cytotoxic: % is scaled to controls: 0 for no effect and ±100 for the full control effect
Outline: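 Viability measured as metabolically active cells via CellTiter-Glo luminescence following 48 hours of compound exposure, 11-point dilutions in confirmatory testing. 500-1,000 cells/well plated 5 hours before dosing; controls were DMSO and 2.3 µM bortezomib.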

[18] = qHTS of pediatric cancer cell lines to identify multiple opportunities for drug repurposing: Confirmatory screen for NB-EBc1 cells (AID 1347115);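 also: cells exposed to compound for 48 h before the viability read; % is scaled to controls: 0 for no effect and ±100 for the full control effect; nearly all actives have a fitted effect of over 45% in size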
Outline: as §1

C[C@@H]1O[C@@H](O[C@H]2CC[C@@]3(C)[C@H](CC[C@@H]4[C@H]3C[C@@H](O)[C@]3(C)[C@@H](C5=CC(=O)OC5)CC[C@]43O)C2)C[C@H](O)[C@@H]1O[C@H]1C[C@H](O)[C@H](O[C@H]2C[C@H](O)[C@@H](O)[C@@H](C)O2)[C@H](C)O1 (stereo in doubt)
active: Potency [1] 0.241 µM | Potency [2] 0.14 µM | Potency [3] 0.14 µM | Potency [4] 0.121 µM | Potency [5] 0.0679 µM | Potency [6] 0.171 µM | Potency [7] 0.339 µM | Potency [8] 0.427 µM | Potency [9] 0.269 µM | Potency [10] 0.302 µM | Potency [11] 0.0955 µM | Potency [12] 0.17 µM | Potency [13] 0.0759 µM

CC[C@@H]([C@H](C)O)n1ncn(-c2ccc(N3CCN(c4ccc(OCC5CO[C@@](Cn6cncn6)(c6ccc(F)cc6F)C5)cc4)CC3)cc2)c1=O (some centres undefined)
inactive: Potency [5] | Potency [14]
active: Potency [1] 18.7 µM | Potency [2] 21.7 µM | Potency [3] 21.7 µM | Potency [4] 20.9 µM

Cn1c(=O)c(Oc2ccc(F)cc2F)cc2cnc(NC3CCOCC3)nc21
inactive: Potency [1] | Potency [2] | Potency [15] | Potency [4] | Potency [14] | Potency [6]

CCc1cccc(CC)c1NC(=O)N1Cc2[nH]nc(NC(=O)c3ccc(N4CCN(C)CC4)cc3)c2C1
active: Potency [1] 0.296 µM | Potency [15] 8.33 µM | Potency [5] 14.8 µM
inactive: Potency [2] | Potency [16]

CC(C)c1c(C(=O)Nc2ccccc2)c(-c2ccccc2)c(-c2ccc(F)cc2)n1CC[C@H](O)C[C@@H](O)CC(=O)O
inactive: Potency [1] | Potency [4] | Potency [14]
active: Potency [2] 5.44 µM | Potency [3] 19.3 µM | Potency [5] 14.8 µM

O=C(O)CCC=CCC[C@@H]1[C@H](N2CCCCC2)[C@@H](O)C[C@@H]1OCc1ccc(-c2ccccc2)cc1
inactive: Potency [1] | Potency [2] | Potency [15] | Potency [5] | Potency [14]
active: Potency [6] 18.7 µM

CCNC(=O)[C@H]1O[C@@H](n2cnc3c(N)nc(NCCc4ccc(CCC(=O)O)cc4)nc32)[C@H](O)[C@H]1O
inactive: Potency [1] | Potency [2] | Potency [15] | Potency [5] | Potency [14] | Potency [16] | Potency [6]

CN[C@H]1[C@@H](O[C@@H]2[C@H](O[C@@H]3[C@@H](O)[C@@H](O)[C@@H](N=C(N)N)[C@@H](O)[C@@H]3N=C(N)N)O[C@H](C)[C@@]2(O)C=O)O[C@@H](CO)[C@@H](O)[C@H]1O
inactive: activity change, negative = cytotoxic [1] -3.6% [at 9.22 µM] | activity change, negative = cytotoxic [2] -1.02% [at 11.5 µM] | activity change, negative = cytotoxic [3] 7.71% [at 11.5 µM] | activity change, negative = cytotoxic [4] 1.46% [at 9.22 µM] | activity change, negative = cytotoxic [5] -18.1% [at 9.22 µM] | activity change, negative = cytotoxic [14] 10.5% [at 9.22 µM] | activity change, negative = cytotoxic [16] 15.1% [at 9.22 µM] | activity change, negative = cytotoxic [6] 17.1% [at 9.22 µM]

Cc1ccccc1C(C(=O)NC1CCCCC1)N(C(=O)CNc1ccc(C#N)cc1)c1cccc(F)c1 (centres undefined)
inactive: Potency [1] | Potency [2] | Potency [15] | Potency [4] | Potency [5] | Potency [14] | Potency [16] | Potency [6]

NS(=O)(=O)c1ccc(Nc2nc(OCC3CCCCC3)c3[nH]cnc3n2)cc1
active: Potency [1] 16.6 µM
inactive: Potency [2] | Potency [15] | Potency [5] | Potency [14] | Potency [6]

O[C@@H](COc1cccc2ncccc12)CN1CCN(C2c3ccccc3[C@@H]3[C@H](c4ccccc42)C3(F)F)CC1 (some centres undefined)
active: Potency [1] 4.73 µM | Potency [2] 24.3 µM | Potency [3] 15.5 µM | Potency [4] 18.7 µM | Potency [5] 29.6 µM | Potency [16] 16.6 µM | Potency [6] 18.7 µM
inactive: Potency [14]

CCN1C[C@H](C)n2c(c(O)c3c(=O)n(Cc4ccc(F)c(Cl)c4)nc(C(=O)NC)c32)C1=O
inactive: Potency [1] | Potency [2] | Potency [3] | Potency [4] | Potency [5] | Potency [14] | Potency [16] | Potency [6]

C[C@@H]1[C@H](C)CC[C@]2(C(=O)O)CC[C@]3(C)C(=CC[C@@H]4[C@@]5(C)CC[C@H](O)C(C)(C)[C@H]5CC[C@]43C)[C@@H]12
inactive: Potency [2] | Potency [15] | Potency [4] | Potency [5] | Potency [14] | Potency [16]
active: Potency [1] 0.303 µM

CN1CC(=O)N2C(Cc3c([nH]c4ccccc34)[C@H]2c2ccc3c(c2)OCO3)C1=O (some centres undefined)
inactive: Potency [1] | Potency [2] | Potency [15] | Potency [4] | Potency [14] | Potency [16]

Cc1nc(C(=O)NCC(=O)O)c(O)c2ccc(Oc3ccccc3)cc12
inactive: Potency [1] | Potency [2] | Potency [15] | Potency [4] | Potency [5] | Potency [16] | Potency [6]

CC1CCN(c2cc(N3CCN(C)CC3)ccc2NC(=O)c2cc(C#N)c[nH]2)CC1
inactive: Potency [1] | Potency [2] | Potency [15] | Potency [5] | Potency [14] | Potency [16]

O=C1Nc2ccc(I)cc2C1=Cc1cc(Br)c(O)c(Br)c1
inactive: Potency [1] | Potency [2] | Potency [15] | Potency [4] | Potency [5] | Potency [14] | Potency [16] | Potency [9] | Potency [17] | Potency [18] | Potency [11] | Potency [13]
active: Potency [8] 11.7 µM

O=C(O)C1=CO[C@@H](O[C@@H]2O[C@H](CO)[C@H](O)[C@H](O)[C@H]2O)[C@@H]2C(CO)=CC[C@H]12
inactive: Potency [1] | Potency [2] | Potency [3] | Potency [4] | Potency [5] | Potency [14] | Potency [16] | Potency [6]

O=C(c1ccc(C(=O)N2CCC(N3CCCC3)CC2)c(Nc2ccccc2)c1)N1CCC(N2CCCC2)CC1
inactive: Potency [1] | Potency [2] | Potency [3] | Potency [4] | Potency [5] | Potency [14]

CN1[C@H]2CC[C@H]1CC(OC(=O)c1c[nH]c3ccccc13)C2 (some centres undefined)
inactive: Potency [1] | Potency [2] | Potency [4] | Potency [5] | Potency [14] | Potency [16]

COc1ccc2ccc(=O)oc2c1CC=C(C)C
active: Potency [1] 29.6 µM | Potency [2] 24.3 µM | Potency [3] 24.3 µM
inactive: Potency [14] | Potency [16]

Oc1cc(O)cc(C=Cc2ccc(O)c(O)c2)c1
inactive: Potency [14]
active: Potency [1] 13.2 µM | Potency [2] 24.3 µM | Potency [3] 19.3 µM

Cc1ccc(C(=O)N(CCCN)[C@@H](c2nc3cc(Cl)ccc3c(=O)n2Cc2ccccc2)C(C)C)cc1
inactive: Potency [14] | Potency [16]
active: Potency [1] 0.001 µM | Potency [2] 0.001 µM | Potency [3] 0.001 µM | Potency [8] 0.0076 µM | Potency [9] 0.024 µM | Potency [17] 0.012 µM | Potency [11] 0.0537 µM | Potency [12] 0.0479 µM | Potency [13] 0.0759 µM

N#CC(c1ccnc(NCCc2cccnc2)n1)c1nc2ccccc2s1 (centres undefined)
inactive: Potency [14]
active: Potency [1] 16.6 µM | Potency [2] 21.7 µM | Potency [3] 19.3 µM | Potency [6] 23.5 µM

CC(C)(F)C[C@H](N[C@@H](c1ccc(-c2ccc(S(C)(=O)=O)cc2)cc1)C(F)(F)F)C(=O)NC1(C#N)CC1
inactive: Potency [1] | Potency [2] | Potency [5] | Potency [14] | Potency [16]

COc1cc(C=CC(=O)O)ccc1O
inactive: Potency [1] | Potency [2] | Potency [4] | Potency [5] | Potency [14] | Potency [16] | Potency [6]

CC[C@H]1OC(=O)[C@H](C)[C@@H](O[C@H]2C[C@@](C)(OC)[C@@H](O)[C@H](C)O2)[C@H](C)[C@@H](O[C@@H]2O[C@H](C)C[C@H](N(C)C)[C@H]2O)[C@](C)(O)C[C@H](C)C(=NOCOCCOC)[C@H](C)[C@@H](O)[C@]1(C)O
inactive: Potency [1] | Potency [2] | Potency [4] | Potency [5] | Potency [14] | Potency [16] | Potency [6]

N#CC(c1ccc(Cl)cc1)c1c(Cl)cc(-n2ncc(=O)[nH]c2=O)cc1Cl (centres undefined)
active: Potency [1] 7.43 µM | Potency [2] 21.7 µM | Potency [3] 15.3 µM | Potency [5] 14.8 µM
inactive: Potency [14]

CCC(=C(c1ccc(O)cc1)c1ccc(OCCNC)cc1)c1ccccc1
active: Potency [1] 26.4 µM | Potency [2] 27.3 µM | Potency [3] 21.7 µM | Potency [5] 23.5 µM
